Compound activity (PubChem)
Only some compounds are listed: those with a hit (about 21% of all), similar ones and a draw of the others.
DT40 TDP1 CPT = growth inhibition of DT40 Tdp1-/-;hTDP1 cells with camptothecin (screen for TDP1 inhibitors); chicken DT40 Tdp1-/-;hTDP1 cells + 20 nM CPT, ATP luminescence, 48 h; Potency, µM (highest dose often 46.2 µM), actives largely listed as inhibitors; actives 12% (n = 420,000); further: nearly all actives have a fitted effect of over 55% in size
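Cell growth measured by CellTiter-Glo luminescence after a minimum 48 h, 37 C compound exposure with 20 nM CPT in Tdp1-knockout DT40 cells stably expressing hTDP1, seeded 400/well; qHTS titration format.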
IL-1B inflam inh = inhibitors of inflammasome signaling (IL-1 beta secretion); THP-1 LPS/ATP IL-1B secretion, AlphaLISA, 16 h; hits give low values; activity change, % at 57.5 µM; actives 4.7% (n = 360,000); AID 743279; in the data active means activity change below about -50%; inconclusive means mostly about -30% to -49%
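Secreted IL-1B measured by AlphaLISA bead assay after 16 h compound exposure of THP-1 cells; compounds (final up to 57.5 uM) added 1 h before LPS (250 ng/mL) and ATP (1.25 mM) stimulation; lower signal means less secretion.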
TDP1 cell noCPT = qHTS for Inhibitors of human tyrosyl-DNA phosphodiesterase 1 (TDP1): qHTS in cells in absence of CPT. DT40 Tdp1-/- hTDP1 cells, no CPT, ATP luminescence, 48 h. Potency, µM (titrated, usually from 46.2 µM), usual class: inhibitors. actives 15% (n = 420,000). AID 686978, 2013; further: nearly all actives have a fitted effect of over 55% in size
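Growth kinetics read by CellTiter-Glo luminescence after ≥48 hr at 37 °C. Cells: DT40 Tdp1-/- stably carrying human TDP1, 400 per well, compound exposure in the absence of CPT (DMSO vehicle).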
ClpP mod = qHTS Assay for Activators of ClpP | ATP-dependent Clp protease proteolytic subunit (Bacillus subtilis (strain 168)), P80244 | purified B. subtilis ClpP, FRET peptide cleavage, 20 min | Potency, µM (series often up to 57.5 µM) | actives 1.9% (n = 340,000) | AID 651965, 2013; active means well fitted falling curve with a large enough effect; inconclusive means small, poorly fitted or top-dose-only effect; inactive means no such curve, though single readings can be large or run the other way; further: the source files actives as falling curves though it sought activators and does not explain the sign; nearly all actives have a fitted effect of over 65% in size
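Buffer: 100 mM Tris/HCl pH8, 100 mM KCl, 0.05% low protease BSA, 2.5% glycerol, 0.01% Tween-20. ClpP 10 microg/mL final; 20 min RT; delta FRET normalized to ADEP and DMSO controls.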
DRD3 agonist = D3 dopamine receptor (human) agonism; AID 652048; P35462; D3R DiscoveRx beta-arrestin cells, luminescence, 90 min; actives 0.58% (n = 410,000); max activation, %; in the data active means max activation above about 30%
Target sequence (P35462 whole entry, looked up): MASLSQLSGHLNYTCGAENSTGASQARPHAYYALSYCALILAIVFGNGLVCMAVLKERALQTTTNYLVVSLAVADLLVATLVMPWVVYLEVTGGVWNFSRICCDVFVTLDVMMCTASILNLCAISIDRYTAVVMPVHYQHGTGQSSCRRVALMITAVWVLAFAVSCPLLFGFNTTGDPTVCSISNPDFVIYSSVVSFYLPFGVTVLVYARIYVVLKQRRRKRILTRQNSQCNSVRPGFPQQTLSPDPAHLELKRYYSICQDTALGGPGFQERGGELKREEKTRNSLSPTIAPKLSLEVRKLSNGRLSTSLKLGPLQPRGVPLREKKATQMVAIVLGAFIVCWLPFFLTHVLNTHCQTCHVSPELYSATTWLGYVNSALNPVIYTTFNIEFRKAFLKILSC
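Cells at 1500/well, incubated overnight, then treated with pinned compounds (dopamine as control) for 90 min at 37 degrees C. DiscoveRx reagent added for 30 - 60 minutes at room temperature; luminescence read.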
DRD3 antagonist = D3 dopamine receptor (human) antagonism; actives 2.5% (n = 360,000); D3R cells, DiscoveRx beta-arrestin luminescence, antagonist mode; hits give low values; P35462; AID 652054; max response, negative = inhibition, %; in the data active means max response below about -50%; inconclusive means no clear call, values can overlap the other calls
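Cells plated overnight at 1500 cells/well, then exposed to library compounds with dopamine controls for 90 minutes at 37 degrees C. DiscoveRx reagent added for 30–60 minutes at room temperature; luminescence read, quantitative HTS format.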
Numbers stand for hits; i = inactive; ? = inconclusive; nt = no result shown. Unless noted, the call rests on the fitted dose curve; in most records, active means well fitted inhibition curve with a large enough effect; inconclusive means small, poorly fitted or top-dose-only effect; inactive means flat fitted curve, though single readings scatter.

SMILES | DT40 TDP1 CPT | IL-1B inflam inh | TDP1 cell noCPT | ClpP mod | DRD3 agonist | DRD3 antagonist
COC(=O)CCS(=O)(=O)c1nc(-c2ccccc2)cc(C(F)(F)F)n1 | 3.3µM | -105 | 2.3µM | i | i | -78
O=c1cc(O)c2ccccc2n1Cc1ccccc1 | i | i | i | nt | i | i
COc1ccc2c(C)c(CC(=O)NCc3ccccc3Cl)c(=O)oc2c1OC | i | nt | i | ? | i | nt
O=C(COC(=O)c1ccccc1C(=O)c1ccc(Cl)cc1)NCC1CCCO1 (configuration not stated) | i | ? | i | nt | i | i
O=c1[nH]c(SCc2ccccc2)nc2c1CCCC2 | ? | nt | ? | i | i | nt
Nc1nc(CN2CCC(Cc3ccccc3)CC2)nc(Nc2ccccc2)n1 | 18.4µM | ? | 23.1µM | i | i | ?
CC(=O)n1cc(/C=N/NC(=O)c2ccccc2O)c2ccccc21 | i | ? | i | i | i | i
CCOC(=O)c1ccccc1Nc1cn(C(C)=O)c2ccccc12 | 3.7µM | i | 4.6µM | ? | i | i
Cc1ccc(C(=O)C2CCN(S(=O)(=O)c3ccc(C(=O)O)cc3)CC2)cc1 | i | i | i | i | i | i
CCc1ccc(S(=O)(=O)c2nnn3c2nc(N(CC)Cc2ccccc2)c2cc(Cl)ccc23)cc1 | 9.2µM | nt | 16µM | ? | i | nt
COc1cc(C(=O)NCC(=O)Nc2ccc(F)c(F)c2)ccc1OCC(=O)N1CCOCC1 | i | i | i | i | i | i
CCOC(=O)c1c(C=O)c(C)n(Cc2ccc(C)cc2)c1C | ? | i | 23µM | i | i | i
CCc1nc2ccc(C(=O)N3CCN(S(=O)(=O)CC)CC3)cn2c1N(CCC(C)C)CCN(C)C | i | i | i | i | i | i
Nc1[nH]c(=O)nc2snnc12 | i | i | i | i | i | i
CN1OC[C@@H]2CN(Cc3cc(Cl)cc(Cl)c3)[C@H](c3cccc(-c4ccccc4)c3)C[C@@H]21 | i | i | i | i | i | i
O=C(CSc1c2c(nc3ccc(Cl)cc13)CCCC2)N1CCN(c2ccc(Cl)cc2)CC1 | 12µM | nt | 16µM | i | i | nt
Nc1cccc(-c2cc3ccccc3oc2=O)c1 | i | i | i | nt | i | i
COc1ccc(NC(=O)CN(C)C(=O)C(Sc2ccccc2)c2ccccc2)cc1 (configuration not stated) | 16µM | i | ? | i | i | i
OCc1nc2ccccc2n1CC(O)COc1ccccc1 (configuration not stated) | i | i | i | i | i | i
CC(C)(C)c1ccc(OCC(=O)Nc2ccncc2)c(Br)c1 | 8.2µM | i | 7.3µM | i | i | i
O=C(NC12CC3CC(CC(C3)C1)C2)c1ccc(-c2ccc(Cl)cc2)o1 | 23.1µM | i | 18.4µM | 31.6µM | i | i
COc1cc2c3nnc(-c4ccc(F)cc4)c-3cn(Cc3ccccc3F)c2cc1OC | 3.7µM | -60 | 2.6µM | nt | i | i
FC(F)(F)c1cccc(-c2cc3nc(NCCOc4ccccc4)ccn3n2)c1 | ? | i | ? | i | i | i
CCOc1cc(C=O)cc(Br)c1OCC(N)=O | 5.8µM | i | 5.2µM | i | i | i
Cc1cccc(Nc2nc(N)c([N+](=O)[O-])c(N3CC(C)CC(C)C3)n2)c1 (configuration not stated) | ? | -101 | 18µM | i | i | i
SMILES | DT40 TDP1 CPT | IL-1B inflam inh | TDP1 cell noCPT | ClpP mod | DRD3 agonist | DRD3 antagonist
COCCN(Cc1cc2cc(C)ccc2nc1Cl)C(=O)Nc1ccccc1C | 16µM | -70 | 16µM | i | i | i
N#CC1=C(SCC(=O)NCc2ccccc2)NC(=O)CC1c1ccco1 (configuration not stated) | ? | i | 23µM | i | i | i
CCOC(=O)c1cc2c(ccn2C)n1Cc1cc(C)ccc1C | ? | i | ? | i | i | i
Cc1c(O)ccc(NC(=O)/C=C/c2ccccc2)c1C | 18µM | i | 15µM | nt | i | i
O=C(Nc1nnc(CSCc2ccc(Cl)cc2)s1)c1cccc([N+](=O)[O-])c1 | i | i | ? | 25µM | i | i
C[C@@H](NC(=O)c1nc[nH]c1C(=O)N[C@@H](Cc1ccccc1)C(=O)OCc1ccccc1)c1ccccc1 | ? | i | 18µM | i | i | ?
